{
  "source": "PubChem BioAssay",
  "note": "Active and inactive are the calls of the source.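 The calls were made as follows, unless noted: active = compounds lowering colon cancer cell viability after pretreatment blocking the GSK3B kinase; inactive = the rest.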 Non-standard residues stand in square brackets, D forms with d. Residues, ends and D or L forms follow the SMILES beside them. pGlu = O=C1CC[C@@H](C(=O)O)N1",
  "data": [
    {"assay": "stimulators of insulin release from INS-1E, primary screen, cell-based, 5 mM glucose, NPC library (AID 1117329;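 active = compound raises insulin release from rat beta cells at 5 mM glucose, no numeric limit stated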; also: reference of the scale not given here)", "conditions": "rat INS-1E insulin secretion, at 10 µM, active compounds read high", "values": [
      {"compound": "CN(C)[C@@H]1C(=O)C(C(N)=O)=C(O)[C@@]2(O)C(=O)C3=C(O)c4c(O)cccc4C[C@H]3C[C@@H]12", "insulin secretion stimulation": "-3% (inactive)"},
      {"compound": "CCS(=O)(=O)c1ccc(OC)c(C(=O)OC)c1", "insulin secretion stimulation": "0.9% (inactive)"},
      {"compound": "OC[C@H]1O[C@@H](n2cnc3c(=S)nc[nH]c32)[C@H](O)[C@@H]1O", "insulin secretion stimulation": "0.7% (inactive)"},
      {"compound": "NS(=O)(=O)c1cc(-c2nn[nH]n2)c(NCc2cccs2)cc1Cl", "insulin secretion stimulation": "6.5% (inactive)"},
      {"compound": "Cc1cc(CCCOc2c(C)cc(-c3noc(C(F)(F)F)n3)cc2C)on1", "insulin secretion stimulation": "-0.2% (inactive)"},
      {"compound": "Cc1c(C)n(Cc2ccccc2)c2ccc(C(=O)OCCN(C)C)cc12", "insulin secretion stimulation": "79.2% (active)"},
      {"compound": "O=C1NC(c2ccccc2)(c2ccccc2)C(=O)N1COP(=O)(O)O", "insulin secretion stimulation": "-0.5% (inactive)"},
      {"compound": "CC(C)=CCC/C(C)=C/CC/C(C)=C/C(=O)OCC(=O)[C@@]1(O)CC[C@H]2[C@@H]3CCC4=CC(=O)C=C[C@]4(C)[C@H]3[C@@H](O)C[C@@]21C", "insulin secretion stimulation": "-2% (inactive)"},
      {"compound": "O=C1CC[C@H](C(=O)N2CCCCC2)N1", "insulin secretion stimulation": "0.8% (inactive)"}
    ]},
    {"assay": "growth inhibition of GSK3B-pretreated HCT116 cells – cell-based, CellTiter-Glo, 0.2 to 20 µM (AID 1117336)", "conditions": "HCT116 viability after GSK3B inhibitor, at 20 µM, active compounds read high", "values": [
      {"compound": "Cc1cccc(C)c1NC(=O)CN(CC(=O)O)CC(=O)O", "viability decrease": "-0.05% (inactive)"},
      {"compound": "CCCCCCCCCCOCC(O)CN", "note": "(stereo not drawn)", "viability decrease": "91.1% (active)"},
      {"compound": "Nc1ccc([N+](=O)[O-])c(C(F)(F)F)c1", "viability decrease": "13.2% (inactive)"},
      {"compound": "CC1(C)OC[C@@H]2O[C@@]3(C(=O)O)OC(C)(C)O[C@H]3[C@@H]2O1", "viability decrease": "-3% (inactive)"},
      {"compound": "CC(O)CCCCn1c(=O)c2c(ncn2C)n(C)c1=O", "note": "(stereo not drawn)", "viability decrease": "15.3% (inactive)"},
      {"compound": "CC(=O)OC[C@H]1O[C@@](COC(C)=O)(O[C@H]2O[C@H](COC(C)=O)[C@@H](OC(C)=O)[C@H](OC(C)=O)[C@H]2OC(C)=O)[C@@H](OC(C)=O)[C@@H]1OC(C)=O", "viability decrease": "-1% (inactive)"},
      {"compound": "CCc1oc2ccccc2c1C(=O)c1cc(I)c(O)c(I)c1", "viability decrease": "98.7% (active)"},
      {"compound": "CCCCC(C)(O)CC=C[C@H]1[C@H](O)CC(=O)[C@H]1CCCCCCC(=O)OC", "note": "(stereo partly drawn)", "viability decrease": "-0.5% (inactive)"},
      {"compound": "O=C1c2ccccc2CCc2ccccc21", "viability decrease": "7% (inactive)"},
      {"compound": "Nc1c(NC/C=C\\COc2cc(CN3CCCCC3)ccn2)c(=O)c1=O", "viability decrease": "2.9% (inactive)"},
      {"compound": "Oc1ccccc1-c1nnco1", "viability decrease": "-2.4% (inactive)"},
      {"compound": "C=CCNc1nc(NCC=C)nc(N2CCN(C(c3ccc(F)cc3)c3ccc(F)cc3)CC2)n1", "viability decrease": "50.3% (active)"},
      {"compound": "O=Cc1ccccc1C=O", "viability decrease": "1.65% (inactive)"},
      {"compound": "CC(=O)OC[C@H]1O[C@@H](n2ncc(=O)[nH]c2=O)[C@H](OC(C)=O)[C@@H]1OC(C)=O", "viability decrease": "47.3% (active)"},
      {"compound": "Oc1cccc(O)c1O", "viability decrease": "68.9% (active)"},
      {"compound": "CCCC(=O)O[C@]1(C(=O)CC)CC[C@H]2[C@@H]3CCC4=CC(=O)CC[C@]4(C)[C@H]3[C@@H](O)C[C@@]21C", "viability decrease": "12.1% (inactive)"},
      {"compound": "OCCCc1ccccc1", "viability decrease": "9.55% (inactive)"},
      {"compound": "CC(C)C(=O)Nc1cccc(C2CN3CCSC3=N2)c1", "note": "(stereo not drawn)", "viability decrease": "-30.9% (inactive)"},
      {"compound": "CCNC(=O)[C@@H]1CCCN1C(=O)[C@H](CCCN=C(N)N)NC(=O)[C@H](CC(C)C)NC(=O)CNC(=O)[C@H](Cc1ccc(O)cc1)NC(=O)[C@H](CO)NC(=O)[C@H](Cc1c[nH]c2ccccc12)NC(=O)[C@H](Cc1cnc[nH]1)NC(=O)[C@@H]1CCC(=O)N1", "note": "([pGlu]HWSYGLRP-NHEt)", "viability decrease": "32.1% (inactive)"},
      {"compound": "CN1CC(O)c2cc(N=NC(N)=O)c(O)cc21", "note": "(stereo not drawn)", "viability decrease": "2% (inactive)"},
      {"compound": "C[C@@H]1C[C@H]2[C@@H]3CCC4=CC(=O)C=C[C@]4(C)[C@@]3(F)[C@@H](O)C[C@]2(C)[C@@]1(O)C(=O)COC(=O)c1ccncc1", "viability decrease": "-41.3% (inactive)"},
      {"compound": "c1ccc2[nH]ccc2c1", "viability decrease": "-4.45% (inactive)"},
      {"compound": "O=C(O)COc1nn(Cc2ccccc2)c2ccccc12", "viability decrease": "3.8% (inactive)"},
      {"compound": "C[C@]12C=CC(=O)C=C1[C@@H](F)C[C@@H]1[C@@H]2[C@@H](O)C[C@@]2(C)[C@H]1CC[C@]2(O)C(=O)CO", "viability decrease": "-14.4% (inactive)"},
      {"compound": "O=S(=O)(O)CC(S)CS", "note": "(stereo not drawn)", "viability decrease": "-25.4% (inactive)"},
      {"compound": "CCOC(=O)c1ccc(NC(=O)CN2CCCCC2)cc1", "viability decrease": "18.5% (inactive)"},
      {"compound": "CN1[C@@H]2CC[C@H]1CC(NC(=O)n1c(=O)[nH]c3ccccc31)C2", "note": "(stereo partly drawn)", "viability decrease": "-2.9% (inactive)"},
      {"compound": "Cc1cn([C@@H]2O[C@H](CO)[C@@H](O)[C@H]2F)c(=O)[nH]c1=O", "viability decrease": "26.6% (inactive)"},
      {"compound": "Cc1ccc(O)c2ncccc12", "viability decrease": "16.6% (inactive)"},
      {"compound": "OCc1ccc(Cl)cc1Cl", "viability decrease": "1.6% (inactive)"},
      {"compound": "CN(C)[C@@H]1C(=O)C(C(N)=O)=C(O)[C@@]2(O)C(=O)C3=C(O)c4c(O)cccc4C[C@H]3C[C@@H]12", "viability decrease": "98.1% (active)"},
      {"compound": "CCS(=O)(=O)c1ccc(OC)c(C(=O)OC)c1", "viability decrease": "-5.9% (inactive)"},
      {"compound": "OC[C@H]1O[C@@H](n2cnc3c(=S)nc[nH]c32)[C@H](O)[C@@H]1O", "viability decrease": "95.3% (active)"},
      {"compound": "NS(=O)(=O)c1cc(-c2nn[nH]n2)c(NCc2cccs2)cc1Cl", "viability decrease": "-3% (inactive)"},
      {"compound": "Cc1cc(CCCOc2c(C)cc(-c3noc(C(F)(F)F)n3)cc2C)on1", "viability decrease": "46.3% (inactive)"},
      {"compound": "Cc1c(C)n(Cc2ccccc2)c2ccc(C(=O)OCCN(C)C)cc12", "viability decrease": "90.9% (active)"},
      {"compound": "O=C1NC(c2ccccc2)(c2ccccc2)C(=O)N1COP(=O)(O)O", "viability decrease": "-27% (inactive)"},
      {"compound": "CC(C)=CCC/C(C)=C/CC/C(C)=C/C(=O)OCC(=O)[C@@]1(O)CC[C@H]2[C@@H]3CCC4=CC(=O)C=C[C@]4(C)[C@H]3[C@@H](O)C[C@@]21C", "viability decrease": "92.3% (active)"},
      {"compound": "O=C1CC[C@H](C(=O)N2CCCCC2)N1", "viability decrease": "8.8% (inactive)"}
    ]}
  ]
}
